# Reference: PubChem BioAssay AID1345085 (National Center for Advancing Translational Sciences (NCATS), 2018)
# Results filed as inconclusive are left out. The source made the active and inactive calls. Calls come from the whole dose curve; as a rule, active = well fitted cell-killing curve with a large enough effect; inconclusive = small, poorly fitted or top-dose-only effect, or effect the other way; inactive = no such curve, though single readings can be large or run the other way.
# Tested on: CAOV3
# Test: Confirmatory qHTS for gynecologic anti-cancer compounds from libraries of approved drugs and bioactive compounds; note: nearly all actives have a fitted effect of over 55% in size
# Details: gynecologic cancer cell panel viability, ATPlite luminescence, 48 h; series mostly up to 57.6 µM
# Procedure, shortened: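 Viability is measured as ATP-dependent luciferase light using ATPlite, read 15 min after reagent addition at room temperature. Compounds, in DMSO, span 57.5 uM down to 0.977 nM over 11 threefold steps for 48 h.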
# Potency is the fitted concentration of half-maximal effect.
row,SMILES,Potency
1,CCc1c2c(nc3ccc(OC(=O)N4CCC(N5CCCCC5)CC4)cc13)-c1cc3c(c(=O)n1C2)COC(=O)[C@]3(O)CC,19.3 µM (active)
2,COc1cccc2c1C(=O)c1c(O)c3c(c(O)c1C2=O)C[C@@](O)(C(=O)CO)C[C@@H]3O[C@H]1C[C@H](N)[C@H](O[C@@H]2CCCCO2)[C@H](C)O1,9.68 µM (active)
3,O=C(CCCCCCC(=O)Nc1ccccc1)NO,12.2 µM (active)
4,CNC(=O)c1ccccc1Sc1ccc2c(/C=C/c3ccccn3)n[nH]c2c1,6.85 µM (active)
5,C[C@@]1(C(=O)Nc2ccc(F)nc2)CCCN1c1nc(Nc2cc(C3CC3)[nH]n2)c2cccn2n1,12.2 µM (active)
6,C1CCC(C(CC2CCCCN2)C2CCCCC2)CC1 (stereo not drawn),24.3 µM (active)
7,COc1ccc2cc3[n+](cc2c1OC)CCc1cc2c(cc1-3)OCO2,inactive
8,CCN(CC)CCOc1ccc(/C(=C(\Cl)c2ccccc2)c2ccccc2)cc1,100 µM (active)
9,O=C(c1ccc(F)c(F)c1Nc1ccc(I)cc1F)N1CC(O)([C@@H]2CCCCN2)C1,27.3 µM (active)
10,CCc1nc(C(N)=O)c(Nc2ccc(N3CCC(N4CCN(C)CC4)CC3)c(OC)c2)nc1NC1CCOCC1,6.72 µM (active)
11,FC(F)(F)c1ccc(/C=C/c2nc(COc3ccc(CCCCn4ccnn4)cc3)co2)cc1,inactive
12,CCn1c(-c2nonc2N)nc2c(C#CC(C)(C)O)ncc(OCC3CCCNC3)c21 (stereo not drawn),24.3 µM (active)
13,COc1ccc(-c2ccc3c(N4CCOCC4C)nc(N4CCOCC4C)nc3n2)cc1CO (stereo not drawn),inactive
